Screening data (PubChem BioAssay)
In the library only some 18% were active in any assay of this set; here they are far more common.
TDP1 cell noCPT – qHTS for Inhibitors of human tyrosyl-DNA phosphodiesterase 1 (TDP1): qHTS in cells in absence of CPT; 15% of 420,000 active; Potency, µM (doses to about 46.2 µM), for inactives: at the highest dose activity change, negative = growth inhibition, hits mostly inhibitors; DT40 Tdp1-/- hTDP1 cells, no CPT, ATP luminescence, 48 h; further: potency means the concentration at half of the fitted maximal effect; nearly all actives have a fitted effect of over 55% in size
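Chicken DT40 Tdp1-/- cells complemented with human TDP1, screened without camptothecin (DMSO vehicle only), 400 cells/well. Compounds pin-transferred, cells incubated at 37 °C for at least 48 hr. Growth read as ATP-dependent luminescence (CellTiter-Glo, 30 min at RT).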
DT40 TDP1 CPT – qHTS for Inhibitors of human tyrosyl-DNA phosphodiesterase 1 (TDP1): qHTS in cells in presence of CPT | chicken DT40 Tdp1-/-;hTDP1 cells + 20 nM CPT, ATP luminescence, 48 h | Potency, µM (top dose mostly 46.2 µM), without a hit: at the top dose activity change, negative = growth inhibition, actives largely listed as inhibitors | 12% of 420,000 active; further: potency means the concentration at half of the fitted maximal effect; nearly all actives have a fitted effect of over 55% in size
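Chicken DT40 Tdp1-/- cells stably complemented with human TDP1 were seeded at 400 cells/well in medium containing 20 nM camptothecin, exposed to pin-transferred compounds, and grown at 37 °C for at least 48 hr. Viability was read as ATP luminescence.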
LDHA inh – qHTS assay for inhibitors of human lactate dehydrogenase. L-lactate dehydrogenase A chain (Homo sapiens), P00338. purified LDHA, NADH/diaphorase-resazurin fluorescence; stronger effect = lower value. 0.15% of 480,000 active. activity change, % (values are at about 110 or 230 µM); in the data active means activity change below about -30%; inconclusive means mostly about -25% to -30%;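 further: plate controls were DMSO wells for no effect and wells without enzyme for full effect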
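Human LDH5 at 2 nM final in Tris HCl pH 7.4 with 0.06 mM NADH and 0.2 mM pyruvate, reacted 5 minutes at room temperature. Remaining NADH coupled via diaphorase/resazurin; resorufin fluorescence read at 0 and 20 minutes, normalized to enzyme-free and DMSO wells.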
RORg inh – qHTS for inhibitors of ROR gamma transcriptional activity. Drosophila S2 Gal4-RORgamma UAS-luciferase reporter, 20 h. Potency, µM (top dose mostly 53.6 µM), inactives show top-dose activity change, negative = inhibition, most hits filed as inhibitors. 5.4% of 310,000 active. AID 2551, 2010; further: potency means the concentration at half of the fitted maximal effect; nearly all actives have a fitted effect of over 60% in size
Target sequence (P51450 whole entry, looked up, the tested form may be a part): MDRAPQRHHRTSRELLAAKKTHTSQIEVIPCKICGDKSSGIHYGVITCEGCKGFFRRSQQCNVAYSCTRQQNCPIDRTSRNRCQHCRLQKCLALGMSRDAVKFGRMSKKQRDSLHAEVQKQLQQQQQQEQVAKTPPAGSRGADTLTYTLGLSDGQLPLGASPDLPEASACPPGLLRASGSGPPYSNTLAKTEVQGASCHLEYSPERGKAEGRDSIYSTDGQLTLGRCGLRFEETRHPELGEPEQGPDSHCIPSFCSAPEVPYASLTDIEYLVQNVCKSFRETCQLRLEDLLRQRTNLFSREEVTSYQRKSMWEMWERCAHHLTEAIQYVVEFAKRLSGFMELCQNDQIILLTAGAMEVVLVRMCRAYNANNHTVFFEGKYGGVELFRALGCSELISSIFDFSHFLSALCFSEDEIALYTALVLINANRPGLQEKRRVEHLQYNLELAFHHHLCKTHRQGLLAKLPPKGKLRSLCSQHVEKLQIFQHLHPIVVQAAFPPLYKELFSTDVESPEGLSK
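In this cell-based reporter format, copper sulfate (700 uM final) drives Gal4–ROR gamma fusion expression from a metallothionein promoter in Drosophila Schneider cells; compounds preincubated 1 hr, reporter read after 20 hr at ambient temperature.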
IL-1B inflam inh – qHTS for Inhibitors of Inflammasome Signaling: IL-1-beta AlphaLISA Primary Screen | THP-1 LPS/ATP IL-1B secretion, AlphaLISA, 16 h; stronger effect = lower value | 4.7% of 360,000 active | AID 743279, 2014 | activity change, % at 57.5 µM; in the data active means activity change below about -50%; inconclusive means mostly about -30% to -49%
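THP-1 cells pretreated 1 hr with compounds (up to 57.5 uM final), then stimulated with LPS (250 ng/mL final) plus ATP (1.25 mM final); secreted IL-1B measured by AlphaLISA after 16 hr, decreased signal indicating inhibition.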
VP16 counter – VP16 counterscreen qHTS for inhibitors of ROR gamma transcriptional activity; Drosophila S2 Gal4-VP16 UAS-luciferase, luminescence, 20 h; Potency, µM (top dose mostly 53.6 µM), inactives show top-dose activity, negative = inhibition, usual class: inhibitors; 3.5% of 310,000 active; AID 2546, 2010;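 further: Gal4-VP16 expression switched on by copper sulfate through the metallothionein promoter; potency means the concentration at half of the fitted maximal effect; nearly all actives have a fitted effect of over 50% in size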
Numbers without * were called inactive; ? = inconclusive; · = no result given; [ ] = another dose, or the depositor's remark. Unless noted, the call rests on the fitted dose curve; in most records, active means well fitted curve in the direction sought with a large enough effect; inconclusive means small, poorly fitted or top-dose-only effect, or another doubt; inactive means no such curve, though single readings can be large; an effect the other way counts as inactive or inconclusive. Unless noted, on the % scale 0 is the no-effect control and ±100 the full control effect.

SMILES	TDP1 cell noCPT	DT40 TDP1 CPT	LDHA inh	RORg inh	IL-1B inflam inh	VP16 counter
Cc1ccc(S(=O)(=O)NCc2nnnn2-c2ccc(C)c(C)c2)cc1	·	·	3	·	·	·
CCCCN(Cc1ccccc1)S(=O)(=O)c1cc(Br)cc2c1N(C(=O)C1CC1)CC2	9.2µM*	9.2µM*	-9	·	·	·
CN(C)CCCN1C(=O)c2cccc3cccc(c23)C1=O	?	?	-1	-44%	-89*	-8%
CS(=O)(=O)Oc1ccc2c(=O)c(Oc3ccccc3Br)coc2c1	·	·	4	·	·	·
Cc1ccc(S(=O)(=O)CCSc2n[nH]c(=O)n2-c2ccc3c(c2)OCCO3)cc1	21µM*	?	-3	30%	?	4%
CC(OC(=O)c1ccco1)C(=O)Nc1nc(-c2ccccc2)cs1 (stereo unspecified)	16µM*	?	-4	·	20	·
CC(C)CSc1nnc(SCC(=O)NCc2ccccc2)s1	·	·	10	·	·	·
CCCN(CCC)C(=O)CCCC(=O)N(C)Cc1ccsc1	·	·	3	·	·	·
COc1ccc(-n2nnnc2SCC(=O)Nc2ccccc2N2CCOCC2)cc1OC	16%	-24%	0	2%	-10	?
CN(CC(=O)Nc1cccc(S(=O)(=O)NC2=NCCCCC2)c1)Cc1ccc(C(C)(C)C)cc1	21µM*	29µM*	-14	6%	?	5%
CN(C)C1(CNC(=O)c2ccc(NC(=O)c3ccco3)cc2)CCCCC1	·	·	-11	·	·	·
O=C(Nc1ccc(Cc2ccncc2)cc1)Nc1ccc(F)cc1F	·	·	6	·	·	·
CCOc1ccc(C(=O)Nc2ccc3nc(SCc4ccccc4)sc3c2)cc1	8.2µM*	12µM*	-7	·	·	·
COc1ccc2c(c1)CCc1cc(C(=O)N3CCN(c4ccc(N5CCOCC5)nn4)CC3)sc1-2	?	21µM*	17	10%	-11	1%
O=C(Nc1cccc(S(=O)(=O)NC2=NCCC2)c1)c1cc(-c2ccccn2)nc2ccccc12	16µM*	23µM*	-3	-7%	13	9%
CS(=O)(=O)N(Cc1nc(-c2ccc(F)cc2)no1)c1ccccc1Cl	?	18µM*	6	·	?	·
COc1ccc2[nH]cc(C(=O)CN3CC(C)CC(C)C3)c2c1 (stereo unspecified)	-22%	16%	5	-11%	-3	3%
CCNc1c(NC(=O)Nc2ccc(OC)c(OC)c2)c(=O)oc2ccccc12	·	·	13	·	·	·
CCOc1ccccc1N1CC(c2nc3ccccc3n2CCOc2ccc(C(C)(C)C)cc2)CC1=O (stereo unspecified)	?	?	-9	·	·	·
COc1cccc(C(=O)NCC(O)c2ccc(C)cc2)c1 (stereo unspecified)	·	·	0	·	·	·
CC(C)c1ccccc1NC(=S)NCCc1ccc(Cl)cc1Cl	·	·	4	·	·	·
CC(=O)c1cccc(Nc2nc3ccccc3nc2NS(=O)(=O)c2cc(C)ccc2C)c1	·	·	4	·	·	·
CC(C)c1ccc2oc(=O)cc(CN3CCC4(CC3)OCCO4)c2c1	·	·	-7	·	·	·
Brc1n[nH]c(Br)n1	·	·	10	·	·	·
Cc1nn2cc(-c3ccccc3)nc2[nH]c1=O	-1%	-7%	-3	8%	28	7%
SMILES	TDP1 cell noCPT	DT40 TDP1 CPT	LDHA inh	RORg inh	IL-1B inflam inh	VP16 counter
COc1ccc(NC(=O)c2cc3c(s2)CCC(C)C3)cc1S(=O)(=O)N1CCOCC1 (stereo unspecified)	21µM*	?	-4	?	0	-1%
C/[N+]([O-])=C\c1cccc(OCCN2CCN(c3ncc(C(F)(F)F)cc3Cl)CC2)c1	?	-8%	-1	?	-51*	-15%
COc1ccccc1/C=C/C(=O)c1ccccc1	13µM*	?	-2	?	-18	0%
CCC1(C)Cc2c(sc3nc(SC)n(-c4ccc(C)cc4)c(=O)c23)CO1 (stereo unspecified)	15µM*	?	-17	·	·	·
Cc1ccc(C)c(CN2C(=O)c3ccccc3S(=O)c3ccc(C(=O)N(C)Cc4ccccc4)cc32)c1 (stereo unspecified)	?	18µM*	-2	·	·	·
C=CCn1c(SCC(=O)N2CCCCCC2)nc2ccccc2c1=O	?	?	1	15%	-16	6%
O=C(CCN1C(=O)C2CCCCC2C1=O)Nc1nc(-c2ccc(F)c(F)c2)cs1 (stereo unspecified)	18µM*	?	-5	30%	?	-9%
COc1cccc(C(=O)NCCSCc2c(F)cccc2Cl)c1	?	2%	-3	3%	-65*	-1%
COc1ccc(OC)c(NC(=O)CCc2c(C)nn(-c3ccc(N4CCCC4)nn3)c2C)c1	15µM*	21µM*	4	·	·	·
O=C(CSc1nnc(-c2ccccc2)o1)c1ccc2c(c1)OCCO2	?	16µM*	-4	-2%[10 µM]	20	-2%
COc1ccc(CN(C)CC(=O)N2c3ccccc3NC(=O)CC2C)cc1F (stereo unspecified)	·	·	-1	·	·	·
COc1cccc(NC(=S)NCc2ccncc2)c1	-30%	-7%	-10	1%	1	-10%
COc1cc(C(=O)NCC2COc3ccccc3O2)cc(OC)c1OC (stereo unspecified)	·	·	-23	·	·	·
O=S(=O)(O)NCC(O)CCl (stereo unspecified)	·	·	-8	·	·	·
O=C(CCCN1C(=O)c2cccc3cccc(c23)C1=O)N1CCN(c2ccccc2)CC1	?	?	-8	12%	-11	-11%
O=c1cc(-c2cccc(F)c2)[nH]c2ccc(Cl)cc12	·	·	·	?	·	-12%[96.6 µM]
CCc1cc(C(=O)Nc2cc(S(=O)(=O)N(C)C)ccc2C)sc1C	13µM*	15µM*	-5	17%	-17	-2%
CCOc1ccc(C(=O)Nc2ccc3nc(NC(C)=O)sc3c2)cc1OCC	·	·	-6	·	·	·
CC(/C=C1\SC(=S)N(CC(=O)N2CCN(c3ccccc3)CC2)C1=O)=C\c1ccccc1	21µM*	21µM*	-9	-16%	-5	-9%
COc1ccccc1Cc1c(-c2ccco2)nc2cc(C)c(Br)c(C)n12	23µM*	?	0	·	-26	·
